# The list is not random: actives were taken first. Their share in the collection is about 8%.
# RORg inh: blocks mouse ROR gamma transcriptional activity; P51450; Drosophila S2 Gal4-RORgamma UAS-luciferase reporter, 20 h; Potency, µM (series often up to 53.6 µM), without a hit: at the top dose activity change, negative = inhibition, actives largely listed as inhibitors; actives 5.4% (n = 310,000); AID 2551; note: potency is the fitted concentration of half-maximal effect; nearly all actives have a fitted effect of over 60% in size
#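 Read-out: Photinus luciferase luminescence; inhibitors lower reporter signal. Insect Schneider cells with Gal4-ROR gamma fusion under metallothionein promoter, UAS reporter; 700 uM final copper sulfate induction, 20 hr, ambient temperature.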
# Gal4-VP16 FLuc: counter-screen for ROR gamma inhibitors: Gal4-VP16 reporter; Drosophila S2 Gal4-VP16 UAS-luciferase, luminescence, 20 h; Potency, µM (doses to about 53.6 µM), for inactives: at the top dose activity, negative = inhibition, usual class: inhibitors; actives 3.5% (n = 310,000); AID 2546;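 note: Gal4-VP16 expression switched on by copper sulfate through the metallothionein promoter; potency is the fitted concentration of half-maximal effect; nearly all actives have a fitted effect of over 50% in size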
# ELG1 repair inh: ELG1-dependent DNA repair inhibition; HEK293T ELG1-luciferase reporter, luminescence, 16 h; DNA damage induced by 5-fluorouridine; Potency, µM (titrated, usually from 46.1 µM), inactives show at the highest dose activity change, negative = inhibition, hits mostly inhibitors; actives 2.3% (n = 330,000); AID 504467; note: potency is the fitted concentration of half-maximal effect; nearly all actives have a fitted effect of over 55% in size
#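 Quantitative HTS, concentration-response format. 2,000 cells/well co-treated with 5-fluorouridine and compound, 16 hr in 5% CO2 at 37 °C; ONE-Glo luminescence read after 30 min.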
# FBPA coupling cs: inhibits coupling enzyme system, counter-screen for aldolase hits. coupling enzyme system counterscreen, AmpLite Red fluorescence. activity change, negative = inhibition, % at 58.2 µM, hits read low. actives 0.67% (n = 290,000); in the data active = activity change below about -30%
#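 First, compound is pin-transferred into glyceraldehyde-3-phosphate coupling-enzyme reagent at 57.5 uM final and held 10 min at RT. Next, substrate, coupling system and AmpLite Red are added. After 20 min RT, fluorescence (525/598 nm) is read.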
# TSHR antagonist: antagonists of human thyroid stimulating hormone receptor; AID 504810; actives 0.2% (n = 330,000); P16473; activity change, negative = inhibition, % at 11.5 µM; TSHR-expressing cells, TSH-stimulated cAMP HTRF, 2 h; stronger effect = lower value;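 active = activity change below a set negative limit, meaning inhibition stronger than a set level, cut at about -70% in these data; inconclusive = activity change between two set negative limits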
# Target sequence (P16473 whole entry, looked up): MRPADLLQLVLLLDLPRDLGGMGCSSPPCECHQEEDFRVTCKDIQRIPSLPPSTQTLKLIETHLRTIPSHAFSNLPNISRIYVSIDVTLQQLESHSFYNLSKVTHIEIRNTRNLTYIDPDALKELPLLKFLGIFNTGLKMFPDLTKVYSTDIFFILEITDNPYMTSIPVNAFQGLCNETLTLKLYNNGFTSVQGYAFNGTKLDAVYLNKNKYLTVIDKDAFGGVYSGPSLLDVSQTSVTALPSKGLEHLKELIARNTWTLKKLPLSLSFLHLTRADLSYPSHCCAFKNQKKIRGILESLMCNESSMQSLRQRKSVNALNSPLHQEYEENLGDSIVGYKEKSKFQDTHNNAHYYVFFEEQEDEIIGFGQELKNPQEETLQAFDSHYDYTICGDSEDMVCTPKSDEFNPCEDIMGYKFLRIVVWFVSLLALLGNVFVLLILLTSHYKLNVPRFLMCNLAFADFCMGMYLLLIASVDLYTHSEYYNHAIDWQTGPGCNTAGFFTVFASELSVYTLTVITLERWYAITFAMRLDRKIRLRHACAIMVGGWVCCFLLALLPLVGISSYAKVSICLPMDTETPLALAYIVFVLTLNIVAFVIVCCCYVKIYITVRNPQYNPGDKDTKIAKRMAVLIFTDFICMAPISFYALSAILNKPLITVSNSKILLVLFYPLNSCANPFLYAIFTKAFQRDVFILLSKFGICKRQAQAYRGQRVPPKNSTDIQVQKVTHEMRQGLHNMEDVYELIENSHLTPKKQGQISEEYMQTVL
#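 Freshly harvested TSHR cells receive pin-tooled compound, then EC80 TSH at 4nM final. After 2 hours at 37 deg C, antibody in lysis buffer and cAMP-d2 are added; 30 minutes at ambient temperature precede the HTRF read.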
# Numbers without * were called inactive; ? = inconclusive; . = not tested or not shown; [ ] = another dose, or the depositor's remark. Unless noted, calls come from the whole dose curve; as a rule, active = well fitted curve in the direction sought with a large enough effect; inconclusive = small, poorly fitted or top-dose-only effect, or another doubt; inactive = no such curve, though single readings can be large; an effect the other way counts as inactive or inconclusive. % is set by controls: 0 for no effect and ±100 for the full control effect.
SMILES,RORg inh,Gal4-VP16 FLuc,ELG1 repair inh,FBPA coupling cs,TSHR antagonist
COc1ccccc1-c1cc(C(=O)N/N=C/c2ccc(C)s2)c2ccccc2n1,2.82µM*,4.47µM*,7.31µM*,-8.3,-4.2
O=C(c1ccccc1F)N1CCN(Cc2ccc3c(c2)OCO3)CC1,-2.0%,2.2%,?,-2.5,-24.5
CCC(C)c1ccccc1NC(=O)c1cccnc1 (stereo not given),11.2µM*,10.9%,12.9%,0.0,-7.5
COc1ccc(/C=C(\C#N)C(=O)OCC(=O)Nc2ccc(-c3nc4ccc(C)cc4s3)cc2)cc1,0.501µM*,2µM*,?,-0.5,-22.8
COCCN(CCOC)C(=O)c1ccc(CSc2nc3ccccc3s2)cc1,37.8%,-22.2%,?,.,-12.8
COc1cc(NC(=O)c2cc3cccc(OC)c3o2)cc(C(=O)Nc2cccc(C(F)(F)F)c2)c1,25.9%,-4.9%,11.6µM*,0.7,1.0
O=c1[nH]c(NCCCO)nc2c1C1(CCCC1)Cc1ccccc1-2,25.7%,6.7%,2.3%,-6.3,-5.4
Cc1nc2n(c(=O)c1CCN1CCC(c3noc4cc(F)ccc34)CC1)CCCC2O (stereo not given),.,.,.,.,-11.7
CC1(C)CC(n2c(=S)[nH]c3ccccc3c2=O)CCO1 (stereo not given),8.91µM*,8.91µM*,-8.7%,-0.2,1.9
N#Cc1ccc(-c2nc3ccc(Br)cc3c(=O)n2O)cc1,-39.5%,-2.2%,9.2µM*,-3.2,16.0
CCCn1c(=O)c(-c2nc3ccccc3[nH]2)c(O)c2ccccc21,0.501µM*,2µM*,15.8%,0.9,3.5
COc1cc(/C=N/NC(=S)NCCN2CCOCC2)cc(OC)c1O,?,?,17.6%,-6.1,-12.8
CCN1C(=O)/C(=C\C=C2/C=CC=CN2CC)SC1=S,8.91µM*,?,?,-31.0*,-3.3
CCOc1ccc(N2CC(C(=O)NCC(=O)Nc3ccc(F)c(F)c3F)CC2=O)cc1 (stereo not given),.,.,0.4%,.,20.7
O=C(Nc1ccccc1F)Nc1cccc2ccc(O)cc12,4.9%,4.8%,13µM*,-21.8,-12.0
O=C(NC(=S)Nc1nc(-c2ccccc2)cs1)c1cccnc1,3.98µM*,-13.3%,20.8%,2.1,-19.3
O=C1C2CCCN2C(c2ccccc2)N1c1nccs1 (stereo not given),5.62µM*,-15.4%,-5.2%,-1.6,17.9
CCOC(=O)c1cnc(SC)nc1Oc1cccc(NS(=O)(=O)c2ccc(Cl)cc2)c1,35.9%,2.8%,23.1µM*,0.3,-3.2
Fc1cccc2sc(Nc3nc4cc5c(cc4s3)OCO5)nc12,6.31µM*,7.08µM*,?,-0.9,-11.0
Nc1c(Cl)ncnc1N/N=C/c1ccc2ccccc2n1,0.398µM*,1µM*,?,-8.6,-7.0
Clc1cccc(-c2nc(-c3ccccn3)no2)c1,5.01µM*,8.91µM*,?,5.5,-3.8
S=c1[nH]nc(-c2ccco2)n1/N=C/c1ccc(Cl)cc1,4.47µM*,3.98µM*,5.4%,5.1,-15.3
CNC(=O)COC(=O)c1c2c(nc3ccccc13)CCC2,14.4%,1.4%,-6.6%,-0.6,4.5
COc1ccccc1[C@@]1(C)ON(c2ccccc2C(F)(F)F)C1=O,.,.,18.3µM*,.,-3.9
CC(C)N1CCc2c(sc(NC(=O)c3ccc([N+](=O)[O-])o3)c2C(N)=O)C1,7.08µM*,?,?,0.2,-22.9
SMILES,RORg inh,Gal4-VP16 FLuc,ELG1 repair inh,FBPA coupling cs,TSHR antagonist
CC(=O)Nc1ccc(-c2csc(NC(=O)Cc3cccc(F)c3)n2)cc1,31.8%,2.7%,18.3µM*,0.0,-6.5
Cc1ccc(N2C(=O)CC(Sc3ncn[nH]3)C2=O)cc1C (stereo not given),?,?,-7.4%,1.9,8.3
O=C(N/N=C/c1ccc(O)c(O)c1)NC12CC3CC(CC(C3)C1)C2,-17.3%,-8.5%,-3.6%,-2.1,-19.8
O=C(CC(Nc1cccc(Cl)c1Cl)C(=O)O)c1ccccc1 (stereo not given),11.2µM*,25.9%[10 µM],14.2%,10.6,22.2
Oc1cccc(/C=N/Nc2nn3cnnc3c3ccccc23)c1,-33.9%,-12.3%,-19.9%,1.0,-11.3
CS(=O)(=O)N(CC(=O)N1CCN(Cc2ccc3c(c2)OCO3)CC1)Cc1ccc(Cl)cc1,-20.0%,10µM*,11.6µM*,3.0,-11.9
O=C(c1ccccc1)n1c(=O)cc[nH]c1=O,.,.,9.3%,.,1.5
COc1cccc2cc(C(=O)NC(C)c3ccccc3)c(=O)oc12 (stereo not given),9.3%,8.2%,18.7%,2.1,7.4
COc1cc(C)c(CN2CCC(n3nccc3NC(=O)C3CC3)CC2)cc1C,-41.6%,-4.3%,-2.4%,.,-3.2
COc1c(Br)cc(/C=N/n2c(-c3ccccc3)n[nH]c2=S)c(O)c1Br,12.6µM*,?,?,5.5,55.9
COc1cccc2sc(NNC(=O)COc3ccccc3)nc12,4.47µM*,-19.1%,-6.0%,-1.3,-7.2
CC1CCC2C(C)C3C(CC4[C@@H]5CC=C6C[C@@H](O)CC[C@]6(C)C5CC[C@]34C)N2C1 (stereo not given in full),-21.7%,-5.5%,.,-1.3,.
Cc1ccccc1C(=O)NNC1=NCCC1,12.6µM*,14.1µM*,8.2%,-0.9,3.8
CCn1c(-c2cc(C3CC3)nc3ccccc23)n[nH]c1=S,?,-16.6%,?,2.8,-3.2
Cc1ccc(Cn2ncc3c(N4CCN(Cc5ccc(Cl)cc5)CC4)ncnc32)cc1,?,?,5.8µM*,-0.6,-28.0
Fc1ccccc1NC(=S)NCc1ccccc1,?,?,15.3%,-0.7,-15.4
COc1ccc(-c2oc3ncnc(NCCN4CCOCC4)c3c2-c2ccc(OC)cc2)cc1,-14.4%,-1.5%,?,2.4,0.9
C=CCN(c1ccccc1OC)S(=O)(=O)c1cccc(C(=O)OCC(=O)c2c[nH]c3ccccc23)c1,-8.9%[10 µM],-10.6%,23.1µM*,-5.5,-14.2
O=C(CSc1cc(Cl)ccc1Cl)NCCN1C(=O)CSC1=O,.,.,9.1%,.,-5.0
COC(=O)Cn1c(CCS(=O)(=O)c2ccc(C)cc2)nc2ccccc21,3.3%,1.8%[0.365 µM],0.4%,3.6,2.1
CC(C)C(=O)Nc1nc2cc3c(cc2s1)OCO3,57.8%,?,?,-3.4,-10.6
CCc1ccc(NC(=S)Nn2cnnc2)cc1,1.12µM*,-0.3%,?,1.9,17.8
COC(=O)CS,0.4%,4.2%,.,.,.

# Screening results from PubChem.
